Rows were chosen to be rich in hits. Some 7.1% of all compounds tested hit in one or more screens of this group.
PINK1 expr mod: A Quantitative High throughput Screen to Identify Chemical Modulators of PINK1 Expression; AID 624263, 2012; Potency, µM (series often up to 76.6 µM), inactives show at the top dose activation (PINK1 increase), most hits filed as activators; PINK1 immunofluorescence, high-content cytometry, 24 h; 410,000 tested, 0.2% active; active = well fitted activation curve with a large enough effect; inconclusive = small, poorly fitted or top-dose-only effect; cell line not stated here; note: potency is the fitted concentration of half-maximal effect; % of control where 0% means no effect; nearly all actives have a fitted effect of over 65% in size
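Cells are seeded, rested 12 hours, then given compound at five concentrations or DMSO for 24 hours. After fixation, blocking and antibody staining, PINK1 amount and mitochondrial localization are scored; CCCP serves as control.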
IL-1B inflam inh: qHTS for Inhibitors of Inflammasome Signaling: IL-1-beta AlphaLISA Primary Screen | THP-1 LPS/ATP IL-1B secretion, AlphaLISA, 16 h; active compounds read low | activity change, % at 57.5 µM | 360,000 tested, 4.7% active; in the data active = activity change below about -50%; inconclusive = mostly about -30% to -49%; note: % is set by controls: 0 for no effect and ±100 for the full control effect
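Secreted IL-1B measured by AlphaLISA bead assay after 16 h compound exposure of THP-1 cells; compounds (final up to 57.5 uM) added 1 h before LPS (250 ng/mL) and ATP (1.25 mM) stimulation; lower signal means less secretion.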
MCF10A rereplic: A quantitative high throughput screen for small molecules that induce DNA re-replication in MCF 10a normal breast cells; Potency, µM (doses to about 46.1 µM), for the others: top-dose activity, positive = re-replication, hits mostly activators; MCF 10A DNA re-replication, Hoechst nuclear intensity, 48 h; 350,000 tested, 2.9% active; note: potency is the fitted concentration of half-maximal effect; % of control where 0% means no effect; nearly all actives have a fitted effect of over 50% in size
SW480 rereplic: A quantitative high throughput screen for small molecules that induce DNA re-replication in SW480 colon adenocarcinoma cells; SW480 DNA re-replication, Hoechst DNA content imaging, 48 h; 340,000 tested, 1.8% active; Potency, µM (highest dose often 46.1 µM), for the others: at the top dose re-replication activation, most hits filed as activators; note: potency is the fitted concentration of half-maximal effect; % of control where 0% means no effect; nearly all actives have a fitted effect of over 55% in size
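Readout is total intensity of Hoechst-stained nuclei, excited at 405 nm and collected at 500-530 nm. Compound treatment lasted 48 hr at 37 C in 5% CO2 before staining.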
ATXN viability: Viability Counterscreen for Primary qHTS for Inhibitors of ATXN expression; S2 cells (HEK-293 line with an ATXN2-luciferase reporter) viability, CellTiter-Fluor protease fluorescence, 24 h; Potency, µM (highest dose often 56.7 µM), actives largely listed as cytotoxic; 400,000 tested, 0.49% active; note: potency is the fitted concentration of half-maximal effect; nearly all actives have a fitted effect of over 40% in size
ATXN2 expr inh: Primary qHTS for Inhibitors of ATXN expression; HEK-293 ATXN2-luciferase reporter, luminescence, 24 h; Potency, µM (titrated, usually from 57 µM), inactives show top-dose activity change, negative = inhibition, usual class: inhibitors; 360,000 tested, 0.72% active; note: potency is the fitted concentration of half-maximal effect; % is set by controls: 0 for no effect and ±100 for the full control effect; nearly all actives have a fitted effect of over 55% in size
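ATXN2-luciferase reporter cells (luciferase flanked by upstream and downstream ATXN2 gene portions) were treated 24 h at 37 °C with compounds at up to 57 uM. SteadyGlo luminescence gave expression; GF-AFC fluorescence gave viability.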
Active calls of the source: *; [ ] = dose if it differs, or a comment. Unless noted, calls come from the whole dose curve; as a rule, active = well fitted curve in the direction sought with a large enough effect; inconclusive = small, poorly fitted or top-dose-only effect, or another doubt; inactive = no such curve, though single readings can be large; an effect the other way counts as inactive or inconclusive.

How did Cc1oc2ccc(O)c(CN3CCN(C)CC3)c2c1C(=O)Nc1ccc(C(C)C)cc1 do in these assays?
PINK1 expr mod: 0%; ATXN viability: inactive; ATXN2 expr inh: -8%

What do the screens show for `CCCC(=O)N1CCN(c2ccc(NC(=O)c3ccc4c(c3)OCCO4)cc2)CC1`?
PINK1 expr mod: 13%; IL-1B inflam inh: -9; MCF10A rereplic: 1%; SW480 rereplic: -8%; ATXN viability: inactive; ATXN2 expr inh: inconclusive

How did Cc1ccc(S(=O)(=O)NCCC(=O)Nc2cccc(Cl)c2)cc1 do in these assays?
PINK1 expr mod: 5%; IL-1B inflam inh: -16; MCF10A rereplic: 0%; SW480 rereplic: 0.29µM*; ATXN viability: inconclusive; ATXN2 expr inh: -12%

What do the screens show for `O=C(Nc1ccnn1C1CCN(C/C=C/c2ccccc2)CC1)c1ccccc1`?
PINK1 expr mod: 1%; IL-1B inflam inh: inconclusive; MCF10A rereplic: -6%; SW480 rereplic: -6%; ATXN viability: inactive; ATXN2 expr inh: 2%

Results for O=C(NC(NC(=S)Nc1ccccc1)C(Cl)(Cl)Cl)c1cccc(Cl)c1 (configuration not stated) ?
PINK1 expr mod: inconclusive; IL-1B inflam inh: -95*; MCF10A rereplic: inconclusive; SW480 rereplic: inconclusive; ATXN viability: inactive; ATXN2 expr inh: inconclusive

Results for O=S(=O)(NCc1nc(N2CCCC2)c2cc(Cl)ccc2n1)c1ccccc1OC(F)(F)F ?
PINK1 expr mod: 0%; ATXN viability: inconclusive

How did COc1ccccc1-c1nnc2sc(-c3cnccn3)nn12 do in these assays?
PINK1 expr mod: -1%[38.3 µM]; IL-1B inflam inh: 22; MCF10A rereplic: 18µM*; SW480 rereplic: inconclusive; ATXN viability: inactive; ATXN2 expr inh: -23%

Results for N#Cc1c(NC(=S)NC(=O)c2ccccc2)sc2c1CCCC2 ?
PINK1 expr mod: 1%; IL-1B inflam inh: 2; MCF10A rereplic: inconclusive; ATXN viability: inactive; ATXN2 expr inh: 41%

What do the screens show for `Cc1onc(-c2ccccc2)c1C(=O)Nc1cc(C(F)(F)F)ccc1N1CCOCC1`?
PINK1 expr mod: 2%; IL-1B inflam inh: 67; MCF10A rereplic: 5µM*; SW480 rereplic: 11µM*; ATXN viability: inactive; ATXN2 expr inh: 4%

Results for O=C(NCCCN1CCCCCC1)c1ccc2c(c1)NC(=O)C(N1CCOCC1)S2 (configuration not stated) ?
PINK1 expr mod: 1%; IL-1B inflam inh: -9; MCF10A rereplic: -33%; SW480 rereplic: -5%; ATXN viability: inactive; ATXN2 expr inh: 3%

How did N=C1SC(=Cc2ccc(-c3ccc4c(c3)C(=O)NC4=O)o2)C(=O)N1c1ccc(Br)cc1 do in these assays?
ATXN2 expr inh: -12%

What do the screens show for `O=C(CSCc1ccccc1)N/N=C/c1ccc(OCC(=O)N2CCCCC2)cc1`?
PINK1 expr mod: 2%; IL-1B inflam inh: 0; MCF10A rereplic: 25%; SW480 rereplic: -12%; ATXN viability: inactive; ATXN2 expr inh: -5%

How did Cc1cccc(Nc2nc(N)nc(-c3oc4ccccc4c3C)n2)c1 do in these assays?
PINK1 expr mod: 6%; IL-1B inflam inh: -75*; MCF10A rereplic: 16µM*; SW480 rereplic: 18µM*; ATXN viability: inconclusive; ATXN2 expr inh: 65%

How did COc1cccc(CNC(=O)c2ccc(N3CCOCC3)c([N+](=O)[O-])c2)c1 do in these assays?
PINK1 expr mod: 1%; IL-1B inflam inh: -12; MCF10A rereplic: 5%; SW480 rereplic: -5%; ATXN viability: inactive; ATXN2 expr inh: 1%

Results for CN(C)c1ccc(C(=O)N/N=C/c2cc(Br)cc(Br)c2O)cc1 ?
PINK1 expr mod: 7%; IL-1B inflam inh: 105; MCF10A rereplic: 2%; SW480 rereplic: -135%; ATXN viability: inactive; ATXN2 expr inh: 3.5µM*

How did CN(C)c1cc[n+](CC(=O)Nc2ccc(Cl)cc2)cc1 do in these assays?
PINK1 expr mod: 1%; IL-1B inflam inh: -51*; MCF10A rereplic: 3%; SW480 rereplic: -4%; ATXN viability: inactive; ATXN2 expr inh: inconclusive
